Assay outcomes from PubChem BioAssay.
The list is not random: actives were taken first. Their share in the collection is about 14%.
HCV inh: blocks hepatitis C virus; AID 651820; Potency, µM (doses to about 41.8 µM), without a hit: top-dose activity change, negative = inhibition, hits mostly inhibitors; Huh7.5.1 HCVcc-Cre infection, luciferase reporter, 44 h; hit rate 3.4% among 340,000; also: potency is read from the fitted curve at half-maximal effect
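Reporter virus HCVcc-Cre (~0.5 moi) infects cells exposed to compound; seeding density 1,000 cells/well with 4 h settling beforehand. Luminescence, 15 sec read, taken 44 h post-infection following a 15 min RT substrate incubation.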
MARV entry inh: blocks Marburg virus binding to or entry into cells | Marburg virus pseudotyped entry inhibition, cell reporter | Potency, µM (titrated, usually from 37.8 µM), without a hit: at the top dose activity change, negative = inhibition, hits mostly inhibitors | hit rate 1.8% among 300,000 | AID 540276; calls by dose curve; tested in HEK293 cells; also: potency is read from the fitted curve at half-maximal effect
Pf growth 48h: P. falciparum growth inhibition at 48 hours (one generation). P. falciparum luciferase growth in erythrocytes, 48 h. Potency, µM (doses to about 28.7 µM), for the others: at the highest dose activity change, negative = inhibition, usual class: inhibitors. hit rate 5.9% among 310,000; also: potency is read from the fitted curve at half-maximal effect
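Luciferase-expressing P. falciparum in infected erythrocytes (2% hematocrit, 0.1% parasitemia final) in RPMI 1640/0.5% Albumax were exposed to compound for 48 hours at 37 C, 5% CO2; growth read as luminescence.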
HCMV inh: blocks human cytomegalovirus replication; HFF cells, HCMV-luciferase reporter, 72 h; stronger effect = lower value; activity change, negative = inhibition, % at 57.5 µM; hit rate 4.5% among 410,000; in the data active = activity change below about -60%; inconclusive = no clear call, values can overlap the other calls; inactive = above about -39%
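HFF cells seeded 16 h at 37C, treated with compounds, infected with luciferase-reporter HCMV at MOI 1 PFU/cell; luciferase read at 72 h post infection, normalized to buffer-only and Salinomycin controls.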
Pf growth 96h: inhibits malaria parasite growth, 96 h; P. falciparum luciferase reporter growth, 96 h; Potency, µM (doses to about 28.7 µM), without a hit: top-dose activity change, negative = inhibition, hits mostly inhibitors; hit rate 6.9% among 320,000; AID 504834; also: potency is read from the fitted curve at half-maximal effect
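Infected RBCs, 2% Hct / 0.05% parasitemia final; luciferase-reporter P. falciparum; cpd 96 h, 37 C, 5% CO2; luciferase detection reagent; luminescence.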
LASV entry inh: blocks Lassa virus binding to or entry into cells; Lassa virus pseudotype entry inhibition, cell reporter; Potency, µM (highest dose often 37.9 µM), for inactives: at the top dose activity change, negative = inhibition, hits mostly inhibitors; hit rate 1.2% among 300,000; calls by dose curve; tested in HEK293 cells; also: potency is read from the fitted curve at half-maximal effect; nearly all actives have a fitted effect of over 50% in size
Starred values were filed as active, the others as inactive; ? = inconclusive; . = no result shown; ! = not active in a repeat; [ ] = another dose, or the depositor's remark. Unless noted, calls follow the shape of the dose curve; as a rule, active = well fitted inhibition curve with a large enough effect; inconclusive = small, poorly fitted or top-dose-only effect, or another doubt; inactive = no such curve, though single readings can be large or run the other way. % is scaled to controls: 0 for no effect and ±100 for the full control effect.

SMILES | HCV inh | MARV entry inh | Pf growth 48h | HCMV inh | Pf growth 96h | LASV entry inh
CCc1c(C2(O)CCCCC2)[nH]c2ncccc12 | ? | . | 14.1% | ? | ? | .
Cc1cc(C)n(CC(=O)N/N=C/c2ccc3c(c2)OCO3)n1 | -1.0% | ? | 32.4% | ? | 3.7µM* | 4.7%
CCOC(=O)[C@]12Cc3cc(Cl)ccc3[C@H]1N(Cc1ccccc1)C(=O)c1cc(OC)ccc12 | . | . | . | -106.3* | . | .
Cc1cc(NC(=O)CSc2nc3ccccc3c(=O)n2Cc2ccc(F)cc2)no1 | ? | -7.0% | ? | 15.5 | 11.7µM* | -23.3%
CCOC(=O)[C@@H](C)N1[C@H](C)[C@H](c2ccccc2)Oc2cc(Br)ccc2S1(=O)=O | . | 4.45µM* | . | . | . | .
Cc1ccc(OCC(=O)Nc2ccc(O)c(-c3nc4ccccc4o3)c2)cc1 | 6.5% | -3.2% | 15.3% | -76.2* | 81.9% | ?
CN1C(=O)c2ccc(C(=O)Nc3cccnc3)cc2C1=O | 3.4% | -10.3%[46.1 µM] | 14.9% | -7.4 | ? | ?
COc1cc2c(O)c3c(c(-c4ccc5c(c4)OCO5)c2cc1OC)C(=O)OC3 | ? | 2.31µM* | ? | -96.2* | -16.8% | 3.66µM*
CC(C)(C)NC(=O)C(c1cc2ccccc2o1)n1c(=O)c(-c2ccccc2)nc2ccccc21 (centres undefined) | . | . | . | -3.7 | . | .
O=C(NCC(c1cccnc1)N1CCc2ccccc2C1)C(=O)Nc1ccccc1F (centres undefined) | . | . | . | 14.3 | . | 23.3%[46.1 µM]
O=C(Nc1nc2ccc3ccccc3c2s1)c1ccc(N2CCCCC2)c([N+](=O)[O-])c1 | 7.2% | -5.1% | ? | ? | ? | 4.7%
Cc1ccc(C(=O)Nc2ccc(NC(=O)c3cccs3)cc2)cc1[N+](=O)[O-] | -19.7% | . | 13.9% | -30.3 | 13.0% | .
O=C(Nc1ncc(Cc2cccc(Cl)c2)s1)c1cccs1 | 22.4µM* | 10µM* | -5.0% | 79.8 | -0.4% | 8.91µM*
C=C1c2cccc(O)c2C(O)=C2C(=O)[C@]3(O)C(O)=C(C(N)=O)C(=O)[C@@H](N(C)C)[C@@H]3[C@@H](O)[C@H]12 | 5.0% | . | ? | 2.0 | 0.465µM* | .
C=Cc1ccc(CSc2nnc(C)n3c2cc2occc23)cc1 | . | . | . | -0.4 | . | -18.6%[46.1 µM]
CN(Cc1cccc(F)c1)C(=O)CSc1nnnn1C1CC1 | 1.1% | 17.5%[46.1 µM] | 15.1% | -13.2 | 99.2% | 6.1%
COc1ccc(NC(=O)CCc2nnc3ccc(N4CCC(C)CC4)nn23)cc1OC | 14.7% | . | -1.4% | -20.0 | 4.15µM* | .
O=[N+]([O-])c1cccc(S(=O)(=O)Nc2cccc(-c3ccc(N4CCCC4)nn3)c2)c1 | -6.1% | 23.1% | ? | -17.8 | 6.57µM* | 4.2%
CCN1CCCC1CNC(=O)c1ccc2c(c1)NC(=O)/C(=C\c1ccccc1Cl)S2 (centres undefined) | . | . | . | -62.9* | . | .
Cc1c(-c2nnc(SCC(=O)Nc3ccc(Br)cc3)o2)nnn1-c1ccc(F)cc1 | . | . | . | 0.6 | . | 16.2%[46.1 µM]
O=c1[nH]c2ccccc2n1C1CCN(C(c2ccccc2)c2nnnn2-c2ccc3c(c2)OCCO3)CC1 (centres undefined) | . | . | . | -86.3* | . | .
CCOC(=O)c1c(NC(=O)C(NCCN(C)C)c2ccccc2)sc2c1CCCC2 (centres undefined) | 0.891µM* | ? | 9.28µM* | -26.1 | ? | 11.2µM*
COc1ccccc1C(NC(=O)C1CCCCC1)c1c(O)ccc2ccccc12 (centres undefined) | 2.8% | ? | -10.4% | -102.0* | 387.6% | 5.2%
O=C(NCc1cccc(Cl)c1)c1cccc(OC2CCN(C(=O)C3CC3)CC2)c1 | ? | ? | ? | -70.2* | ? | ?
Cn1ncc2c(=O)[nH]c(N)nc21 | 1.8% | -3.5%[46.1 µM] | . | -1.5 | . | -9.4%[46.1 µM]
SMILES | HCV inh | MARV entry inh | Pf growth 48h | HCMV inh | Pf growth 96h | LASV entry inh
O=C(CC1C(=O)Nc2ccccc2N1CC(=O)N1CCCC1)Nc1ccc(Br)cc1 (centres undefined) | ? | . | 3.8% | 7.8 | ? | .
O=C(N/N=C/c1ccc2c(c1)OCO2)c1cc(-c2ccccc2)nc2ccccc12 | 6.5% | ? | ? | -34.0 | 11.7µM* | ?
O=C(CCS(=O)(=O)c1ccc(Br)s1)NC1CCCC1 | -3.3% | 0.8% | . | 1.7 | -51.9% | -4.8%
N#C/C(=C\c1ccc(O)cc1)C(=O)O | 1.12µM* | . | . | -73.5*! | . | .
CC1CCc2cc(F)ccc2N1C(=O)CSc1nnc2c(n1)[nH]c1ccc(F)cc12 (centres undefined) | ? | ? | 1.04µM* | ? | ? | ?
CC(=O)OCCN(C)c1cc(SC(C)C)c2nonc2c1[N+](=O)[O-] | 14.7% | -1.6% | -17.9% | ? | -5.1% | 1.9%
COc1ccc(OC)c(NC(=O)CCc2nnc3ccc(N4CCC(C)CC4)nn23)c1 | -13.1% | -9.5%[46.1 µM] | ? | -36.6 | 34.3% | -19.3%[46.1 µM]
Cc1cc(C)cc(OCC(=O)Nc2ccc(-c3nc4ccccc4o3)cc2)c1 | . | . | . | -23.3 | . | 25.6%[46.1 µM]
C[C@H](CO)N1C[C@H](C)[C@@H](CN(C)C(=O)Nc2ccc(N3CCN(C)CC3)cc2)OCc2cn(nn2)CCCC1=O | . | . | . | -2.2 | . | .
Cc1ccccc1NC(=O)c1cn(-c2ccccc2)nc1-c1ccccc1 | ? | 2.4%[46.1 µM] | ? | ? | -22.8% | -6.8%[46.1 µM]
CC(NCc1ccc(-c2ccccc2)cc1)C(O)c1ccccc1 (centres undefined) | ? | ? | 2.94µM* | -101.2* | 2.33µM* | 4.61µM*
c1ccc(OCCCCn2cnc3ccccc32)cc1 | ? | ? | -8.7% | -23.0 | -25.3% | -11.7%
COc1ccc(C[C@@H]2c3cc(O)c(OC)cc3CCN2C)cc1O | 8.9% | -1.6% | 11.8% | 13.9 | -18.3% | -7.1%
COc1ccc(NC(=O)Cn2c(=O)n(Cc3ccccc3Cl)c(=O)c3cc(OC)c(OC)cc32)cc1OC | . | -11.6%[46.1 µM] | . | 18.0 | . | -14.0%[46.1 µM]
CCOc1ccc(-n2c(C)c(C(C)=O)c3cc(OC(C)=O)ccc32)cc1 | ? | . | ? | -77.8* | 5.6% | .
CCOC(=O)CNC(=S)N(CCCN1CCCCCC1)Cc1cccs1 | 4.2% | ? | 4.6% | -88.5* | -0.8% | 7.7%[46.1 µM]
COc1ccc(CNCCc2c(C)[nH]c3ccc(OC(F)(F)F)cc23)c(OC)c1 | 17.8µM* | 6.31µM* | 5.22µM* | -66.2* | ? | ?
Cc1ccc(C)n1C1C(=O)N(C)c2ccc(F)cc21 (centres undefined) | . | . | . | 25.9 | . | .
CSC[C@H]1CN(Cc2ccccc2)C(=O)[C@@H]1CC(=O)Nc1ccc(Br)cc1 | . | . | . | -29.0 | . | .
c1ccc(COc2cccc(-c3cc4nc(NCc5ccc6c(c5)OCO6)ccn4n3)c2)cc1 | . | . | . | 22.2 | . | .
O=C(c1cc(C2CCCCN2S(=O)(=O)c2cccs2)on1)N1CCOCC1 (centres undefined) | . | . | . | -12.4 | . | .
O=C(Nc1nc(-c2cccnc2)cs1)c1cccc([N+](=O)[O-])c1 | ? | 20.0%[46.1 µM] | 0.0% | ? | ? | .
CCN1CCN(C(=O)c2ccc3c(c2)N(Cc2cc(C)ccc2C)C(=O)c2ccccc2S3=O)CC1 (centres undefined) | . | 3.0%[46.1 µM] | . | -19.0 | . | -26.1%[46.1 µM]
